One test has as its target T1, Tyrosyl-tRNA synthetase, putative (Trypanosoma cruzi (strain CL Brener)) (UniProt Q4DSP6).
T1 sequence (whole entry): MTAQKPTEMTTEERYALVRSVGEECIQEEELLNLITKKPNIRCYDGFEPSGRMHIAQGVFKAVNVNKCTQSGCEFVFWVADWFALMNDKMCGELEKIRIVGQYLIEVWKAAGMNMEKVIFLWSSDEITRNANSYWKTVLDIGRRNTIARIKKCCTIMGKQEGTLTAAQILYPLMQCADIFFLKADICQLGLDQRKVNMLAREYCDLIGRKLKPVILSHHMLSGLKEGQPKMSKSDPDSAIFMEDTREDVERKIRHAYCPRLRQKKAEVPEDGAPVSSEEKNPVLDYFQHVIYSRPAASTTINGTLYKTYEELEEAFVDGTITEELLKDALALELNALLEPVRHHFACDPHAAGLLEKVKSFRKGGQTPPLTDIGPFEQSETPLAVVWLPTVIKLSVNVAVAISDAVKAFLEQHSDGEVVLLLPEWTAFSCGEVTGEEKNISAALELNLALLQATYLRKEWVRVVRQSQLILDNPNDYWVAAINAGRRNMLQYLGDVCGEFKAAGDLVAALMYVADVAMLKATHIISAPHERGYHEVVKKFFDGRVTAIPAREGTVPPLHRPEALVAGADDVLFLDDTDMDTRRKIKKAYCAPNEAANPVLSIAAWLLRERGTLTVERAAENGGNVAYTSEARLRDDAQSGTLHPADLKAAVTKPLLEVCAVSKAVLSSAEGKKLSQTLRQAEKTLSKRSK
The test can be described thus: Trypanosoma cruzi tyrosyl tRNA synthetase (TcYRS) _High Tyrosine SOP. The arrangement: scale not given: in the data most compounds retested in dose-response had high values. It counts as functional. The conditions noted are these: 30 µM.
`O=C(c1cnccn1)N1CCN(Cc2ccncc2)c2ncccc2C1`: the Percent Effect was determined as 2.08%.

As for `CS(=O)(=O)N1CCCCCC1C1CCN(c2ncccn2)CC1` (stereo not drawn), the Percent Effect came to 1.47%.

On to `Cc1noc([C@@H]2CC[C@@H]3[C@@H](CCN3S(=O)(=O)c3cccnc3)O2)n1`, for which the Percent Effect is 6.93%.

Take `COc1ccc(-c2noc(C(=O)NCCN3CCCCC3)n2)cc1OC`: the Percent Effect is 3.17%.

Take `CNC(=O)[C@H]1C[C@H]2OCC[C@H]2N(Cc2ccc(C)o2)C1`: the Percent Effect was 1.06%.

Take `N#Cc1ccc(F)c(CN2CCCC2Cn2cccn2)c1` (stereo not drawn): the Percent Effect was 4.95%.

As for `CC(C)CN1CCC(c2nc3c([nH]2)CC(C)(C)CNC3=O)C1` (stereo not drawn), the Percent Effect was found to be 5.82%.

For `CSc1cc2c(cc1NC(=O)NCC(C)(C)C(N)=O)OCCO2`, the Percent Effect is -27.7%.

Take `CC(C)C1CN(C(=O)c2ccc(C(N)=O)cc2)CCS1` (stereo not drawn): the Percent Effect worked out at 2.15%.

`Cc1ccc(-c2cc(CNC(=O)N3CCOC(C)C3)on2)cc1` (stereo not drawn): the Percent Effect turned out to be 6.93%.

Turning to `Cn1cc(N2CC3(CCN(Cc4cccs4)CC3)OCC2=O)cn1`, the Percent Effect is -14.6%.

On to `CCc1noc(C2CCN(C(=O)CCn3nc(C)cc3C)CC2)n1`, for which the Percent Effect was 8.6%.

For the molecule `NC(=O)COc1cccc(C(=O)N2CCCC(n3ccnc3)C2)c1` (stereo not drawn), the Percent Effect was 1.98%.

As for `CCCc1cc(C(=O)N(C)Cc2cccc3ncccc23)n(C)n1`, the Percent Effect came to 7.53%.

Take `CCOCC1CN(Cc2ccoc2)Cc2nn(CC3CC3)cc21` (stereo not drawn): the Percent Effect was -7.92%.

Turning to `Cn1nc(C2CCCN(Cc3ccsc3)C2)c2nccnc21` (stereo not drawn), the Percent Effect was 1.07%.

As to `CCS(=O)(=O)N1CCOC2(CCCN(c3ccc(C)nn3)C2)C1` (stereo not drawn), the Percent Effect was -1.04%.

Consider `CCN(CCC(F)(F)F)C(=O)Nc1cccc(N2CCOCC2)c1`, for which the Percent Effect amounted to 2.65%.

With `Cc1nn(C)cc1CN1CCC(C2Nc3ccccc3S(=O)(=O)N2)CC1` (stereo not drawn), the Percent Effect is 6.45%.

In the case of `COCCCNC(=O)CN1CCCC1c1c(C)nn(C)c1Cl` (stereo not drawn), the Percent Effect was 1.04%.

Turning to `Cc1ccccc1CN1CCN(CC(=O)Nc2cccnc2)CC1`, the Percent Effect is 4.76%.

As for `CS(=O)(=O)N1CCOCC2(CN(Cc3ccsc3)CCO2)C1` (stereo not drawn), the Percent Effect worked out at 5.21%.

Consider `c1cncc(COCc2nnc3n2CCN(Cc2ccoc2)C3)c1`, for which the Percent Effect worked out at 6.45%.

Take `CCN1C(=O)CCC12CCCN(Cc1nccs1)CC2` (stereo not drawn): the Percent Effect was 7.45%.

On to `O=C(Nc1cnn(CCN2CCOCC2)c1)c1cc(F)ccc1F`, for which the Percent Effect came out at 4.41%.

With `O=C(N[C@@H]1CN(Cc2ccc3c(c2)OCO3)[C@@H]2CCCO[C@@H]21)C1CC1`, the Percent Effect came to 1.04%.

For the molecule `Cc1noc(Cl)c1CCC(=O)N1CCC(CC(N)=O)CC1`, the Percent Effect was determined as 4.43%.

For `c1ncn(CC2CCCCN2Cc2noc(C3CC3)n2)n1` (stereo not drawn), the Percent Effect came to 3.43%.

For the molecule `Cc1ccc(CNS(=O)(=O)CC2=NC(=O)n3cccc3C2=O)cc1`, the Percent Effect was -2.12%.

On to `Cn1cc(CN2CCn3cc(CNC(=O)C4CCC4)nc3C2)cn1`, for which the Percent Effect was determined as 7.29%.

For the molecule `CCNC(c1cccnc1)c1cc(C)cc(C)c1` (stereo not drawn), the Percent Effect was 0%.

Turning to `Cc1nc(N2CC[C@@H](NC(=O)c3cnccn3)[C@H](O)C2)c2ccsc2n1`, the Percent Effect stood at 5.82%.

Consider `CC(C)C(C(=O)N1CCN(Cc2ccncc2)CC1)n1cncn1` (stereo not drawn), for which the Percent Effect worked out at 3.23%.

`CC1c2ncc(Cn3cncn3)n2CCN1C(=O)C1CCOCC1` (stereo not drawn): the Percent Effect worked out at 3.12%.

For `Cc1cnn(CCNCC(O)COc2ccc(C#N)cc2)c1` (stereo not drawn), the Percent Effect is 5.42%.

Take `O=C(CCc1nccs1)N1CCN(c2cccnn2)CC1`: the Percent Effect came out at 5.71%.

`CC(O)CN(CC(=O)NC(=O)NCC(F)(F)F)c1ccccc1` (stereo not drawn): the Percent Effect turned out to be 0%.

With `Cn1nccc1C(=O)N1CCOC(Cc2cccc(C(F)(F)F)c2)C1` (stereo not drawn), the Percent Effect amounted to 3.83%.

As to `COC(=O)C(C)(C)NC(=O)C1CC(=O)N(C)C1` (stereo not drawn), the Percent Effect was -1.04%.

The next test has as its target T1, Tyrosyl-tRNA synthetase, putative (Trypanosoma cruzi (strain CL Brener)). Briefly: Trypanosoma cruzi tyrosyl tRNA synthetase (TcYRS) SOP. The conditions noted are these: 30 µM. The test is classed as functional. Also noted: scale not given: direction of the effect not stated beside the values.
Regarding `O=C(c1cnccn1)N1CCN(Cc2ccncc2)c2ncccc2C1`, the Percent Effect amounted to 2.5%.

Consider `CS(=O)(=O)N1CCCCCC1C1CCN(c2ncccn2)CC1` (stereo not drawn), for which the Percent Effect was found to be 7.32%.

Consider `Cc1noc([C@@H]2CC[C@@H]3[C@@H](CCN3S(=O)(=O)c3cccnc3)O2)n1`, for which the Percent Effect worked out at 13.4%.

`COc1ccc(-c2noc(C(=O)NCCN3CCCCC3)n2)cc1OC`: the Percent Effect was -5.13%.

Regarding `CNC(=O)[C@H]1C[C@H]2OCC[C@H]2N(Cc2ccc(C)o2)C1`, the Percent Effect was 8.97%.

Regarding `N#Cc1ccc(F)c(CN2CCCC2Cn2cccn2)c1` (stereo not drawn), the Percent Effect was determined as 1.22%.

Consider `CC(C)CN1CCC(c2nc3c([nH]2)CC(C)(C)CNC3=O)C1` (stereo not drawn), for which the Percent Effect is 19.5%.

Take `CSc1cc2c(cc1NC(=O)NCC(C)(C)C(N)=O)OCCO2`: the Percent Effect was determined as 6.1%.

For `CC(C)C1CN(C(=O)c2ccc(C(N)=O)cc2)CCS1` (stereo not drawn), the Percent Effect amounted to 6.17%.

`Cc1ccc(-c2cc(CNC(=O)N3CCOC(C)C3)on2)cc1` (stereo not drawn): the Percent Effect came out at 13.4%.

Consider `Cn1cc(N2CC3(CCN(Cc4cccs4)CC3)OCC2=O)cn1`, for which the Percent Effect was 8.64%.

As for `CCc1noc(C2CCN(C(=O)CCn3nc(C)cc3C)CC2)n1`, the Percent Effect turned out to be 16.1%.

On to `NC(=O)COc1cccc(C(=O)N2CCCC(n3ccnc3)C2)c1` (stereo not drawn), for which the Percent Effect turned out to be 11%.

As for `CCCc1cc(C(=O)N(C)Cc2cccc3ncccc23)n(C)n1`, the Percent Effect worked out at 18.5%.

For the molecule `CCOCC1CN(Cc2ccoc2)Cc2nn(CC3CC3)cc21` (stereo not drawn), the Percent Effect was 6.1%.

Turning to `Cn1nc(C2CCCN(Cc3ccsc3)C2)c2nccnc21` (stereo not drawn), the Percent Effect was 6.49%.

On to `CCS(=O)(=O)N1CCOC2(CCCN(c3ccc(C)nn3)C2)C1` (stereo not drawn), for which the Percent Effect is -2.5%.

Consider `CCN(CCC(F)(F)F)C(=O)Nc1cccc(N2CCOCC2)c1`, for which the Percent Effect worked out at 7.32%.

In the case of `Cc1nn(C)cc1CN1CCC(C2Nc3ccccc3S(=O)(=O)N2)CC1` (stereo not drawn), the Percent Effect was 14.3%.

For the molecule `COCCCNC(=O)CN1CCCC1c1c(C)nn(C)c1Cl` (stereo not drawn), the Percent Effect is -7.59%.

With `Cc1ccccc1CN1CCN(CC(=O)Nc2cccnc2)CC1`, the Percent Effect is 18.8%.

In the case of `CS(=O)(=O)N1CCOCC2(CN(Cc3ccsc3)CCO2)C1` (stereo not drawn), the Percent Effect came out at 6.17%.

Take `c1cncc(COCc2nnc3n2CCN(Cc2ccoc2)C3)c1`: the Percent Effect was 16.1%.

In the case of `CCN1C(=O)CCC12CCCN(Cc1nccs1)CC2` (stereo not drawn), the Percent Effect was found to be 16.7%.

As to `O=C(Nc1cnn(CCN2CCOCC2)c1)c1cc(F)ccc1F`, the Percent Effect was found to be 9.76%.

In the case of `O=C(N[C@@H]1CN(Cc2ccc3c(c2)OCO3)[C@@H]2CCCO[C@@H]21)C1CC1`, the Percent Effect is -60%.

With `Cc1noc(Cl)c1CCC(=O)N1CCC(CC(N)=O)CC1`, the Percent Effect was found to be 18.5%.

For the molecule `c1ncn(CC2CCCCN2Cc2noc(C3CC3)n2)n1` (stereo not drawn), the Percent Effect worked out at 21.9%.

Turning to `Cc1ccc(CNS(=O)(=O)CC2=NC(=O)n3cccc3C2=O)cc1`, the Percent Effect was 0%.

As for `Cn1cc(CN2CCn3cc(CNC(=O)C4CCC4)nc3C2)cn1`, the Percent Effect was 12.5%.

For `CCNC(c1cccnc1)c1cc(C)cc(C)c1` (stereo not drawn), the Percent Effect was found to be 5.06%.

Turning to `Cc1nc(N2CC[C@@H](NC(=O)c3cnccn3)[C@H](O)C2)c2ccsc2n1`, the Percent Effect is 19.5%.

As for `CC(C)C(C(=O)N1CCN(Cc2ccncc2)CC1)n1cncn1` (stereo not drawn), the Percent Effect worked out at 11.1%.

For the molecule `CC1c2ncc(Cn3cncn3)n2CCN1C(=O)C1CCOCC1` (stereo not drawn), the Percent Effect was 7.5%.

Take `Cc1cnn(CCNCC(O)COc2ccc(C#N)cc2)c1` (stereo not drawn): the Percent Effect came out at 13.9%.

Consider `O=C(CCc1nccs1)N1CCN(c2cccnn2)CC1`, for which the Percent Effect is 9.41%.

On to `CC(O)CN(CC(=O)NC(=O)NCC(F)(F)F)c1ccccc1` (stereo not drawn), for which the Percent Effect stood at 11.8%.

Consider `Cn1nccc1C(=O)N1CCOC(Cc2cccc(C(F)(F)F)c2)C1` (stereo not drawn), for which the Percent Effect came to 3.7%.

Regarding `COC(=O)C(C)(C)NC(=O)C1CC(=O)N(C)C1` (stereo not drawn), the Percent Effect stood at 8.64%.

(Values after ChEMBL document CHEMBL3988442, “University of Dundee, Small-Polar-MMV Screening Library” (2021).)
